The Inhibition is the drop in the measured response relative to a control, in per cent.

The whole screen tested about 21,000 compounds, of which fewer than 10 showed an effect of 50% or more. The list is a sample of the results. Potency and affinity values are given separately.

Consider one compound from ChEMBL document CHEMBL4513139, “CO-ADD screening of University of Strathclyde (UK) compounds”.

This assay deals with Acinetobacter baumannii. Conditions: Concentration 32 ug.mL-1; ASSAY_TEST Inhibition of Bacterial Growth; detection method Absorption (OD600); MEDIA CAMHB; plate type 384well; NBS; CORNING #3640; time 18 hr.
As for `Cn1cc(NC(=O)c2cc(NC(=O)c3ccc(/C=C/c4cccc(F)c4)cc3)cn2C)cc1C(=O)NCCN1CCOCC1.O=C(O)C(F)(F)F`, the Inhibition is on record as 5.74%.
